This is a sample that favours compounds with a hit; in the whole collection about 0.51% have one here.
Vif-APOBEC3F blk: qHTS for Inhibitors of Vif-A3F Interactions: qHTS; Potency, µM (highest dose often 46.1 µM); 390,000 tested, 0.2% active; HeLa A3F-eYFP + Vif (tagged APOBEC3F with the HIV-1 protein that degrades it), YFP fluorescence increase; note: nearly all actives have a fitted effect of over 65% in size
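HeLa cells stably expressing Vif plus C-terminally eYFP-tagged A3F were seeded, incubated overnight at 37 deg C, dosed with compound, incubated overnight again at 37 deg C. Yellow fluorescence (Ex 488/Em 500-530) reported blocked Vif-mediated A3F-eYFP degradation.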
Epigenetic reg: Quantitative High-Throughput Screen for Regulators of Epigenetic Control; murine LDR cells, GFP reporter derepression, 30 h; Potency, µM (titrated, usually from 53.9 µM), hits mostly activators; 280,000 tested, 0.2% active; note: nearly all actives have a fitted effect of over 60% in size
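In this reporter-derepression format, murine cells bearing a silenced integrated CMV-GFP locus incubate with test compound (30 h, 37 C), then are washed and imaged; fluorescent objects of 20–120 um count as induced cells.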
Vif-A3G inh: qHTS for Inhibitors of Vif-A3G Interactions: qHTS. DNA dC->dU-editing enzyme APOBEC-3G (Homo sapiens), Q9HC16. 410,000 tested, 0.076% active. HeLa A3G-eYFP + Vif (tagged APOBEC3G with the HIV-1 protein that degrades it), YFP fluorescence, overnight. Potency, µM (titrated, usually from 46.1 µM), most hits filed as inhibitors. AID 602310, 2012; note: nearly all actives have a fitted effect of over 60% in size
Target sequence (Q9HC16 whole entry, looked up): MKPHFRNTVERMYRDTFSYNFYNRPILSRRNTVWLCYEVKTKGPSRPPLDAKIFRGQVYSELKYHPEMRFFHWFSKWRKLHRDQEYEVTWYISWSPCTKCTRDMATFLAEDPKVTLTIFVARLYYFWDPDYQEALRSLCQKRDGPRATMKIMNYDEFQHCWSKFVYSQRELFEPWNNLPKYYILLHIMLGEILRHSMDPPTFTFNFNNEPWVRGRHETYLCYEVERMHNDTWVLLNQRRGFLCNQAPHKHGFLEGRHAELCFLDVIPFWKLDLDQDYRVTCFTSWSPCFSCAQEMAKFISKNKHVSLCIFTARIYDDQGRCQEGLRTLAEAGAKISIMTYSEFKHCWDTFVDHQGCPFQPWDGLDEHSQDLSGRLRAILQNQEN
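HeLa cells stably expressing Vif and C-terminally eYFP-tagged A3G, seeded overnight at 37 deg C, then exposed to compound by pintool overnight at 37 deg C. Rise in yellow fluorescence (Ex 488/Em 500-530, Acumen) marks blocked Vif-driven A3G degradation.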
PINK1 modulator: A Quantitative High throughput Screen to Identify Chemical Modulators of PINK1 Expression; Potency, µM (top dose mostly 76.6 µM), most hits filed as activators; PINK1 immunofluorescence, high-content cytometry, 24 h; AID 624263, 2012; 410,000 tested, 0.2% active; active = well fitted activation curve with a large enough effect; inconclusive = small, poorly fitted or top-dose-only effect; cell line not stated here; note: nearly all actives have a fitted effect of over 65% in size
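A stable cell line was treated with compounds at 5 concentrations for 24 hours, with CCCP as control. PINK1 levels and mitochondrial localization were measured by immunofluorescence with mitochondrial, cell and nuclear markers after fixation, read by laser-scanning cytometry.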
Of the large screens only hits and unclear results are named; the others gave an inactive call; ! = not active in a repeat. Unless noted, calls come from the whole dose curve; as a rule, active = well fitted curve in the direction sought with a large enough effect; inconclusive = small, poorly fitted or top-dose-only effect, or another doubt; inactive = no such curve, though single readings can be large; an effect the other way counts as inactive or inconclusive.

Cc1cc(/C=C2\SC(=S)NC2=O)c(C)n1-c1ccc(O)cc1	Vif-APOBEC3F blk inconclusive
CCCCn1c(N)c(N(CC(C)C)C(=O)c2ccncc2)c(=O)[nH]c1=O	none (no result: Epigenetic reg)
COc1ccc(OC)c(N(/C(N)=N/c2nc(C)cc(C)n2)S(=O)(=O)c2ccc(NC(C)=O)cc2)c1	none (no result: Epigenetic reg)
Cn1nnnc1SCCNCc1cc(Br)ccc1OCc1ccccc1Cl	Vif-APOBEC3F blk 13µM
FC(F)(F)c1cccc(NC(=S)NC2CCCC2)c1	PINK1 modulator inconclusive
COCc1nc2ccccc2n1Cc1ccccc1	none
N#Cc1ccc(NC(=O)Nc2cccc(C#N)c2)cc1	PINK1 modulator 31.6µM
CC(C)(C)OC(=O)CNC(=O)c1[nH]cnc1C(=O)N[C@@H](CCCCNC(=O)OC(C)(C)C)C(=O)OC(C)(C)C	none
c1ccc2c(CCc3c[nH]c4ccccc34)ccnc2c1	Vif-A3G inh 11.2µM (no result: Vif-APOBEC3F blk, Epigenetic reg)
COc1cc(C(O)c2nc3ccccc3n2C(C)C)cc(OC)c1OC (stereo not drawn)	none (no result: Epigenetic reg)
COC(=O)/C=C1/N/C(=N\c2nc(C)cc(C)n2)N(c2ccc(C)c(C)c2)C1=O	none
NC(=O)C1CCN(c2nc(C3CC3)nc3c2nnn3Cc2ccccc2Cl)CC1	PINK1 modulator 11.2µM
CCCN1CC=C2C(C#N)=C(N)C(C#N)(C#N)C(c3cccc(OC)c3OC)C2C1 (stereo not drawn)	PINK1 modulator 10µM
CC(=O)OCC1OC(OC(C)=O)C(NC(=O)Cc2ccccc2)C(OC(C)=O)C1OC(C)=O (stereo not drawn)	none
COc1ccc(NC(=O)Nc2ccc(OC)cc2)cc1	none
COC1C(O)C(CO)OC1n1c(Br)nc2c(=O)[nH]c(N)nc21 (stereo not drawn)	none (no result: Vif-APOBEC3F blk, Vif-A3G inh)
CCN(C(=O)CSc1nc(-c2ccccc2)no1)c1cccc(C)c1	PINK1 modulator 12.6µM
CCCN1C(=O)S/C(=C/c2ccc(N3CCOCC3)o2)C1=O	Vif-APOBEC3F blk inconclusive, Epigenetic reg 10µM, Vif-A3G inh inconclusive, PINK1 modulator 40µM
Cc1ccc(-c2nc3ncccc3o2)cc1NC(=O)c1ccc([N+](=O)[O-])o1	Vif-APOBEC3F blk 22.4µM (no result: Epigenetic reg)
CCCOC(=O)CCNc1n[nH]c(=O)[nH]c1=O	none
CCc1ccc(NC(=O)C(C)OC(=O)c2ccc(NS(=O)(=O)c3ccc(C)c([N+](=O)[O-])c3)cc2)cc1 (stereo not drawn)	PINK1 modulator 45µM
COc1ccc(OC)c(C2C3CN(C(C)C)CC=C3C(C#N)=C(N)C2(C#N)C#N)c1 (stereo not drawn)	PINK1 modulator 39.8µM
Fc1cccc(NC(=S)NC2CCCCCCC2)c1	Vif-APOBEC3F blk inconclusive, PINK1 modulator 15.8µM (no result: Epigenetic reg)
Cn1cccc1/C=C1\CC(C(C)(C)C)C/C(=C\c2cccn2C)C1=O (stereo not drawn)	Vif-APOBEC3F blk inconclusive, Epigenetic reg 2.82µM, Vif-A3G inh 7.94µM, PINK1 modulator inconclusive
COc1cccc(OC)c1OCc1cc(C2C3CCCC=C3C(C#N)=C(N)C2(C#N)C#N)c(C)cc1C (stereo not drawn)	none
O=C(N/N=C/c1cn(-c2cccs2)nc1-c1ccccc1)c1ccccc1O	PINK1 modulator 28.2µM
CCCn1c(N)c(Sc2ccc([N+](=O)[O-])cc2)c(=O)n(CCC)c1=O	none
Cc1ccc(C(=O)/C=C\C(=O)c2ccc(C)cc2)cc1	none
O=C(C1CC1)N1CCC(c2nc(-c3ccc(S(=O)(=O)NCC4CCCO4)cc3)no2)CC1 (stereo not drawn)	none
O=C(c1cccc([N+](=O)[O-])c1)c1ccccn1	none
CCCn1c(C)nc2c(N(CCN(C)C)Cc3ccccc3)nc(C)nc21	none (no result: Vif-APOBEC3F blk, Vif-A3G inh, PINK1 modulator)
Nc1c(C(=O)Nc2ccc(C(=O)O)cc2)sc2nc3c(cc12)CCCC3	none
CCCCOc1ccc(C2C3CN(C(=O)OCC)CC=C3C(C#N)=C(N)C2(C#N)C#N)cc1OC (stereo not drawn)	none
O=C1c2cccc3c(N4CCCCC4)ccc(c23)C(=O)N1c1ccc(O)cc1	Vif-APOBEC3F blk inconclusive, Epigenetic reg inconclusive, Vif-A3G inh 7.94µM, PINK1 modulator inconclusive
CCSc1nnc(NC(=O)[C@@H](NC(=O)c2cccc(C)c2)C(C)C)s1	none
CCOC(=O)C1=C(O)/C(=C/c2cn(CC(=O)NCC3CCCO3)c3ccccc23)SC1=Nc1ccc(C)cc1 (stereo not drawn)	Vif-APOBEC3F blk inconclusive, Vif-A3G inh inconclusive, PINK1 modulator 14µM (no result: Epigenetic reg)
CCCC(=O)Nc1nnc(SCC)s1	none
CCN(CC)c1ccc(/C=C(/C#N)C(=O)NC(C)C)o1	Vif-APOBEC3F blk inconclusive, Vif-A3G inh inconclusive
CCN(Cc1ccccc1)c1ccc(/C=C(\C#N)c2ccccn2)cc1	Vif-APOBEC3F blk 22.4µM, Epigenetic reg inconclusive
O=C1c2cccc3c(N4CCCCC4)ccc(c23)C(=O)N1c1ccccc1O	Vif-APOBEC3F blk 8.91µM, Epigenetic reg inconclusive
CCc1nnc(NC(=O)CSc2nc3cc4c(cc3cc2CC)OCCO4)s1	PINK1 modulator 11.2µM
CCOC(=O)CN1C(=O)S/C(=C/c2ccc(N3CCCCC3)o2)C1=O	Vif-APOBEC3F blk 32µM, Epigenetic reg inconclusive
COc1ccc(N=Cc2c(O)n(-c3ccc(OC)cc3)c(=O)c3ccccc23)cc1	Vif-APOBEC3F blk 11.2µM, Epigenetic reg inconclusive, PINK1 modulator inconclusive
CC(=O)Nc1cccc(/C(C)=N/NC(=O)c2ccc(CN3CCOCC3)cc2)c1	none
N#C/C(=C\c1ccccc1[N+](=O)[O-])C(=O)NCc1ccccc1	Vif-APOBEC3F blk 13µM
N#Cc1ccc(NC(=O)Nc2ccc(Oc3ccc(NC(=O)Nc4ccc(C#N)cc4)cc3)cc2)cc1	PINK1 modulator 44.7µM
O=C1/C(=C/c2ccc(O)c([N+](=O)[O-])c2)SC(=S)N1Cc1ccccc1	PINK1 modulator 31.6µM
CC(C)c1ccc(S(=O)(=O)N2CCC(N3CCN(Cc4ccccc4)C(=O)C3=O)CC2)cc1	none
CCN(C(=O)CSc1nc2ccccc2nc1Cc1ccc(F)cc1)c1cccc(C)c1	none
Cc1c2ccccc2nc2c(F)c(NC(C)C)c(F)c(F)c12	Vif-APOBEC3F blk 12.6µM, Epigenetic reg inconclusive, Vif-A3G inh inconclusive
Cc1cc(Cl)ccc1NC(=S)Nc1cccnc1	none
CCOC(=O)C1=C(O)/C(=C/c2ccc(-c3ccccc3C(=O)O)o2)SC1=Nc1ccc(C)cc1	Vif-APOBEC3F blk inconclusive
COc1ccc(CNC(=O)C(=O)NCC(c2ccco2)N2CCOCC2)cc1 (stereo not drawn)	none
CN(CC(=O)Oc1ccc(-c2nnco2)cc1)S(=O)(=O)c1ccc(F)cc1	none (no result: Epigenetic reg)
NC(=O)C1CCN(c2nc(C3CC3)nc3c2nnn3Cc2ccccc2)CC1	none
Fc1ccc(-c2cc(C(F)(F)F)nc(NCc3ccccc3)n2)cc1	none
O=C(Nc1ccc(Cl)cc1)Nc1nnc(-c2ccncc2)s1	PINK1 modulator 7.94µM
COC(=O)c1cc(NC(=O)c2cccc(Cl)c2)c(=O)oc1/C=C/Nc1cc(C)cc(C)c1	Epigenetic reg 3.55µM (no result: Vif-APOBEC3F blk, Vif-A3G inh, PINK1 modulator)
CCOC(=O)CN1C=C(c2ccc3ccccc3n2)C(C[N+](=O)[O-])c2ccccc21 (stereo not drawn)	Vif-APOBEC3F blk inconclusive, Vif-A3G inh 13µM
N/C(=N\OC(=O)Cc1cccs1)c1ccc(Cl)cc1	none
CCCCSc1nnc(-c2cc3c(C(F)(F)F)nn(C)c3s2)n1C	none
